Data published in PubChem BioAssay (Tox21).
A number with no mark means an inactive call. Records with an inconclusive call do not appear. A call without a number means that no potency is given here. The source made the active and inactive calls. Unless noted, calls come from the whole dose curve; as a rule, active = well fitted curve in the direction sought with a large enough effect in the repeat runs; inconclusive = weak or mixed curves; inactive = no such curve, though single readings can be large; an effect the other way counts as inactive or inconclusive.

Columns and labels:
[1] = qHTS assay for small molecule agonists of the p53 signaling pathway (AID 651631; calls by dose curve; note: nearly all actives have a fitted effect of over 15% in size)
Procedure, shortened: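 HCT-116 cells carrying a beta-lactamase reporter under p53 response elements were dosed with compound for 16 h at 37 °C. LiveBLAzer B/G FRET substrate was then added for 2 h at room temperature, and fluorescence intensity was read to detect pathway agonism.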

[2] = qHTS assay for small molecules that induce genotoxicity in human embryonic kidney cells expressing luciferase-tagged ATAD5 (AID 651632); note: nearly all actives have a fitted effect of over 15% in size
Procedure, shortened: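 ATAD5-luc HEK293T, 2,000 cells/well; cpd or DMSO pin-transferred; 16 hr, 37C/5% CO2; Amplite 30 min RT; luminescence.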

[3] = qHTS assay for small molecule agonists of the p53 signaling pathway - cell viability (AID 651633; calls by dose curve;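 note: p53RE-bla HCT reporter cells with a stable beta-lactamase p53 reporter; series mostly up to about 83 µM; nearly all actives have a fitted effect of over 30% in size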)
Procedure, shortened: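 p53RE-bla cells, seeded at 4,000 per well and rested 5 h at 37 C/5% CO2, received compounds in DMSO for 16 h at 37 C. CellTiter-Glo was then added, and luminescence was read after 30 min at room temperature to gauge cytotoxicity.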

[4] = qHTS assay for small molecules that induce genotoxicity in human embryonic kidney cells expressing luciferase-tagged ATAD5 - cell viability (AID 651634; calls by dose curve; note: nearly all actives have a fitted effect of over 25% in size)
Procedure, shortened: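 Fluorescence from CellTiter-Fluor, reporting protease activity within live cells, served as the viability read-out. HEK293T cells carrying luciferase-tagged ATAD5 had been treated with compound for 15.5 hr at 37C.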

[5] = qHTS assay for small molecule disruptors of the mitochondrial membrane potential - cell viability (AID 720634; calls by dose curve;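 note: human HepG2 liver cancer cells; series mostly up to about 83 µM; nearly all actives have a fitted effect of over 20% in size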)
Procedure, shortened: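 Cells: HepG2, 2,000/well, attached overnight. Compound 1 hr, 37 C/5% CO2. +m-MPI dye, +CellTiter-Glo 30 min RT. Readout: luminescence (ATP).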

[6] = qHTS assay for small molecule disruptors of the mitochondrial membrane potential (AID 720635); note: potency is the fitted concentration of half-maximal effect
Procedure, shortened: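 HepG2 cells (2,000/well) attached overnight at 37C, then took compound for 1 hr at 37C, 5% CO2. Mito-MPS dye was added for 30 min; fluorescence was read at 490/535 nm (monomers) and 540/590 nm (aggregates).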

[7] = qHTS assay to test for compound auto fluorescence at 590 nm (red) in HepG2 cells (AID 720674)
Procedure, shortened: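 Intrinsic compound fluorescence in the red window (Ex/Em 540/590 nm) is measured in attached HepG2 cells exposed for 1 hr, DMSO vehicle as baseline, benchmarked to Rose Bengal sodium.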

[8] = qHTS assay to test for compound auto fluorescence at 535 nm (green) in HepG2 cells (AID 720675)
[9] = qHTS assay to test for compound auto fluorescence at 590 nm (red) in HEK293 cells (AID 720679)
Procedure, shortened: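 HEK293 cells (2,000/well, 10% dialyzed FBS) attached 4-5 hr, then dosed with compound or DMSO and incubated overnight at 37C, 5% CO2. Red fluorescence read at 540/590 nm, Rose Bengal sodium as reference fluorophore.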

[10] = qHTS assay to test for compound auto fluorescence at 460 nm (blue) in HEK293 cells (AID 720678)
Procedure, shortened: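 HEK293 cells (2,000/well, medium with 10% dialyzed FBS) attached 4-5 hr, then exposed to compound overnight at 37C, 5% CO2. Blue fluorescence read at 405/460 nm, with triamterene as reference fluorophore.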

Structure (SMILES) | outcome [1] | Potency [2] | outcome [3] | Potency [4] | Potency [5] | Potency [6] | outcome [7] | outcome [8] | outcome [9] | outcome [10]
CCCN(CCC)CCc1cccc2c1CC(=O)N2 | inactive | inactive | inactive | inactive | inactive | inactive | inactive | inactive | inactive | –
OCCOc1ccc(OCCO)cc1 | inactive | inactive | inactive | inactive | inactive | 1560 nM (active) | inactive | inactive | inactive | inactive
c1ccc(CC2=NCCN2)cc1 | inactive | inactive | inactive | inactive | inactive | inactive | inactive | inactive | inactive | inactive
CC(C)CCCC(C)N (stereo unspecified) | inactive | inactive | inactive | inactive | inactive | inactive | inactive | inactive | inactive | inactive
CC(C)(CC(=O)O)C(=O)O | inactive | inactive | inactive | inactive | inactive | inactive | inactive | inactive | inactive | –
CC(C)(O)C#CC(C)(C)O | inactive | inactive | inactive | inactive | inactive | inactive | inactive | inactive | inactive | inactive
Cc1c(NC(C)C)c(=O)n(-c2ccccc2)n1C | inactive | inactive | inactive | inactive | inactive | inactive | inactive | inactive | inactive | inactive
O=C1NC(=O)[C@@]2(CCOc3ccc(F)cc32)N1 | inactive | inactive | inactive | inactive | inactive | inactive | inactive | inactive | inactive | inactive
CCn1ccnc1CC1COc2ccccc2O1 (stereo unspecified) | inactive | inactive | inactive | inactive | inactive | inactive | inactive | inactive | inactive | inactive
COC(=O)[C@@H](N)Cc1ccc(O)c(O)c1 | inactive | inactive | inactive | inactive | inactive | inactive | inactive | inactive | inactive | inactive
CN(C)CCCSc1ccccc1NC(=O)/C=C/c1ccccc1 | inactive | inactive | inactive | inactive | inactive | inactive | inactive | inactive | inactive | inactive
CC(=O)Nc1ccc(S(N)(=O)=O)cc1 | inactive | inactive | inactive | inactive | inactive | – | inactive | inactive | inactive | inactive
O=C(O)COc1nn(Cc2ccccc2)c2ccccc12 | inactive | inactive | inactive | inactive | inactive | inactive | inactive | inactive | inactive | inactive
Nc1c2c(nc3ccccc13)CCCC2O (stereo unspecified) | inactive | inactive | inactive | inactive | inactive | inactive | inactive | inactive | inactive | inactive
CCCCCCCCCCCC | inactive | inactive | inactive | inactive | inactive | inactive | inactive | inactive | inactive | inactive
O=S(O)CO | inactive | inactive | inactive | inactive | inactive | inactive | inactive | inactive | inactive | inactive
COC(=O)c1ccc(C)cc1C1=NC(C)(C(C)C)C(=O)N1 (stereo unspecified) | inactive | inactive | inactive | inactive | inactive | – | inactive | inactive | inactive | inactive
CC(C[N+](C)(C)C)OC(N)=O (stereo unspecified) | inactive | inactive | inactive | inactive | inactive | inactive | inactive | inactive | inactive | inactive
O=C(O)CCCc1ccccc1 | inactive | inactive | inactive | inactive | inactive | inactive | inactive | inactive | inactive | inactive
N[C@H]1CN(c2c(F)cc3c(=O)c(C(=O)O)cn(C4C[C@H]4F)c3c2Cl)CC12CC2 (stereo partly specified) | inactive | inactive | inactive | inactive | inactive | inactive | inactive | inactive | inactive | inactive
COC(=O)c1c(Cl)c(Cl)c(C(=O)OC)c(Cl)c1Cl | inactive | inactive | inactive | inactive | inactive | inactive | inactive | inactive | inactive | inactive
C1OCOCO1 | inactive | inactive | inactive | inactive | inactive | inactive | inactive | inactive | inactive | inactive
OC[C@]1(O)OC[C@@H](O)[C@H](O)[C@@H]1O | inactive | inactive | inactive | inactive | inactive | inactive | inactive | inactive | inactive | –
CC/C=C\CC/C=C/C(OCC)OCC | inactive | inactive | inactive | inactive | inactive | – | inactive | inactive | inactive | inactive
CCOC(=O)C(=O)OCC | inactive | inactive | inactive | inactive | inactive | inactive | inactive | inactive | inactive | inactive
CCOC(=O)c1ccc(C)cc1 | inactive | inactive | inactive | inactive | inactive | inactive | inactive | inactive | inactive | inactive

Structure (SMILES) | outcome [1] | Potency [2] | outcome [3] | Potency [4] | Potency [5] | Potency [6] | outcome [7] | outcome [8] | outcome [9] | outcome [10]
N[C@H](C(=O)O)c1ccc(O)cc1 | inactive | inactive | inactive | inactive | inactive | inactive | inactive | inactive | inactive | inactive
N=c1nc(N2CCCCC2)cc(N)n1O | inactive | inactive | inactive | inactive | inactive | inactive | inactive | inactive | inactive | inactive
O=[N+]([O-])c1ccc(F)cc1F | inactive | inactive | inactive | inactive | inactive | inactive | inactive | inactive | inactive | –
O=c1n(CCO)c(=O)n(CCO)c(=O)n1CCO | inactive | inactive | inactive | inactive | inactive | inactive | inactive | inactive | inactive | inactive
CC1(C)CO[C@@H](CC(=O)O)CN1 | inactive | inactive | inactive | inactive | inactive | – | inactive | inactive | inactive | inactive
NS(=O)(=O)c1ccc(C(=O)O)cc1 | inactive | inactive | inactive | inactive | inactive | inactive | inactive | inactive | inactive | inactive
CN(C(=O)c1c(O)c2ccccc2n(C)c1=O)c1ccccc1 | inactive | inactive | inactive | inactive | inactive | inactive | inactive | inactive | inactive | inactive
CC(=O)OCC(=O)[C@@]1(O)CCC2C3CCC4=CC(=O)CC[C@]4(C)C3[C@@H](O)C[C@@]21C (stereo partly specified) | inactive | inactive | inactive | inactive | inactive | inactive | inactive | inactive | inactive | inactive
CCN1CCC[C@H]1CNC(=O)c1c(O)c(Cl)cc(Cl)c1OC | inactive | inactive | inactive | inactive | inactive | – | inactive | inactive | inactive | inactive
COc1ccccc1OCC(O)CN1CCN(CC(=O)Nc2c(C)cccc2C)CC1 (stereo unspecified) | inactive | inactive | inactive | inactive | inactive | – | inactive | inactive | inactive | inactive
Cc1cc(O)cc2c1O[C@](C)(CCC[C@H](C)CCC[C@H](C)CCCC(C)C)CC2 | inactive | inactive | inactive | inactive | inactive | inactive | inactive | inactive | inactive | inactive
CC/C=C\CCOC(C)=O | inactive | inactive | inactive | inactive | inactive | – | inactive | inactive | inactive | inactive
CC(C(=O)O)c1ccc(CC2CCCC2=O)cc1 (stereo unspecified) | inactive | inactive | inactive | inactive | inactive | inactive | inactive | inactive | inactive | inactive
Cc1cccn2c(=O)c(-c3nnn[nH]3)cnc12 | inactive | inactive | inactive | inactive | inactive | – | inactive | inactive | inactive | inactive
CCSC(=O)N(CC(C)C)CC(C)C | inactive | inactive | – | inactive | inactive | inactive | inactive | inactive | inactive | –
C[C@H]1C[C@@H](O)CC(C)(C)C1 | inactive | inactive | – | inactive | inactive | inactive | inactive | inactive | inactive | inactive
COc1c(N2C[C@@H]3CCCN[C@@H]3C2)c(F)cc2c(=O)c(C(=O)O)cn(C3CC3)c12 | inactive | inactive | inactive | inactive | inactive | – | inactive | inactive | inactive | –
N=C(N)c1ccc(OCCCOc2ccc(C(=N)N)cc2)cc1 | inactive | inactive | – | inactive | inactive | inactive | inactive | inactive | inactive | –
N[C@@H](C(=O)N[C@@H]1C(=O)N2C(C(=O)O)=C(Cl)CS[C@H]12)c1ccccc1 | inactive | inactive | inactive | inactive | inactive | – | inactive | inactive | inactive | –
c1ccc([C@H]2CN3CCSC3=N2)cc1 | inactive | inactive | – | inactive | inactive | – | inactive | inactive | inactive | inactive
NS(=O)(=O)c1cc(C(=O)O)cc(N2CCCC2)c1Oc1ccccc1 | inactive | inactive | inactive | inactive | inactive | – | inactive | inactive | inactive | inactive
CC(C)CNCC(C)C | inactive | inactive | – | inactive | inactive | inactive | inactive | inactive | inactive | inactive
CCCCCCOC(=O)CCCCC(=O)OCCCCCC | inactive | inactive | – | inactive | inactive | inactive | inactive | inactive | inactive | inactive
CCn1nc(C(=O)O)c(=O)c2cc3c(cc21)OCO3 | inactive | inactive | inactive | – | inactive | – | inactive | inactive | inactive | inactive
CCOC(=O)CCC(C)=O | inactive | inactive | inactive | inactive | inactive | – | inactive | inactive | inactive | inactive
